# Among all 310,000 compounds or so, about 2,200 (0.71%) showed an effect of 50% or more. Effects have a minus sign here. This is one part of a sample in which strong results are shown more often than they occur.
# Target: human ether-à-go-go-related gene (hERG) potassium channel (human, UniProt Q12809)
# Assay: primary screen, population patch clamp on CHO cells stably expressing hERG; higher = less effect of the substance
# human ether-à-go-go-related gene (hERG) potassium channel, sequence (Q12809 whole entry, looked up): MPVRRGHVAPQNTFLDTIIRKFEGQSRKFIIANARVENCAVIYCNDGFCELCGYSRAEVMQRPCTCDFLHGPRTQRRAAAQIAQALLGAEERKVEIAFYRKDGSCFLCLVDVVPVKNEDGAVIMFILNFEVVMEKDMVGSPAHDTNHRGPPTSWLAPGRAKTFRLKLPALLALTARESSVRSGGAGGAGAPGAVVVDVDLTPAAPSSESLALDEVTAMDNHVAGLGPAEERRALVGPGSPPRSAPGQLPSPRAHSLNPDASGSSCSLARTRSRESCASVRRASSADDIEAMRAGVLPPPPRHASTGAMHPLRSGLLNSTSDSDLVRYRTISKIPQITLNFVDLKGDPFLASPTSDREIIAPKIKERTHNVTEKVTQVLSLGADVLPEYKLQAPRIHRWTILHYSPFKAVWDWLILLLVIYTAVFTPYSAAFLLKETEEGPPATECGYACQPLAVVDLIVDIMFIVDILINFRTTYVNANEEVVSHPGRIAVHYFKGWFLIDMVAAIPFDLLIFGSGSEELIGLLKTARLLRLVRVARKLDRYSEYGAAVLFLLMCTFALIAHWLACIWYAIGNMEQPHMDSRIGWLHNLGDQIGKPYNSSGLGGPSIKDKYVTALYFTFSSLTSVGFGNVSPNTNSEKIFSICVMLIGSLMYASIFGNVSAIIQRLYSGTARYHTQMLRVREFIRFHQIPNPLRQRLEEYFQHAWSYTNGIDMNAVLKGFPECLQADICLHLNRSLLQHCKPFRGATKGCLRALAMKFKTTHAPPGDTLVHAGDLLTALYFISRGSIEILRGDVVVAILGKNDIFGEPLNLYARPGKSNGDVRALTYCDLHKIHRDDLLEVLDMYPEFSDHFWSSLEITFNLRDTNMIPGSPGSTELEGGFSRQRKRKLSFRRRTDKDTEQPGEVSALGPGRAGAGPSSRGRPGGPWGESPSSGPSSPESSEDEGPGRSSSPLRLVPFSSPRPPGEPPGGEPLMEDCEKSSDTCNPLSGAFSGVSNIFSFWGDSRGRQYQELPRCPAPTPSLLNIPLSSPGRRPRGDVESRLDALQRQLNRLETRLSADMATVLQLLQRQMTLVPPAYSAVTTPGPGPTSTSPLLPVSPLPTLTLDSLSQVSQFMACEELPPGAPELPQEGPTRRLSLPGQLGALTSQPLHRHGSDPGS
row,Compound,"hERG current change (%, negative = inhibition) at 1uM [%]"
1,CN(C)CCCN(C(=O)c1ccc(C(=O)c2ccccc2)cc1)c1nc2c(F)cccc2s1,-1.61
2,COc1ccccc1CNC(=O)C1CCN(Cc2nc(-c3cccc(Cl)c3)oc2C)CC1,-68.3
3,Cc1cccn2c(CN[C@@H]3CCCC[C@H]3c3ccccc3)c(C(=O)N3CCOCC3)nc12,4.31
4,CCOc1ccc(S(=O)(=O)NCCCN2CCOCC2)cc1,9.88
5,Cc1cc(N2CCOCC2)n2nc(C)c(-c3ccc(Cl)cc3)c2n1,7.28
6,O=C(CN1CCN(Cc2ccccc2)CC1)NCc1ccc(Cl)cc1,-13.4
7,CN(C)CCCN(C(=O)C1=COCCO1)c1nc2ccc(Br)cc2s1.Cl,-25.1
8,CCCN1CCN(C(=O)c2oc3c(Cl)cccc3c2C)CC1,-0.0965
9,COc1ccc2[nH]cc(C(O)CN3CCN(c4ccccc4F)CC3)c2c1 (stereo not drawn),8.35
10,CC(=O)Nc1ccc(CN2CCC(Oc3ccc(C(=O)N4CCCC4)cc3)CC2)cc1,-6.27
11,Cc1nn(Cc2ccccc2)c(C)c1C(=O)N1CCN(CC(=O)Nc2ccccc2Cl)CC1,-13.4
12,CN1C(=O)/C(=N/OC(=O)c2ccccc2)c2ccccc21,-4.57
13,Cc1ccc(C)c(Oc2coc3cc(O)ccc3c2=O)c1,0.658
14,CC1Sc2n(c3ccccc3[n+]2C)N=C1c1ccccc1.[Br-] (stereo not drawn),-16.8
15,COc1ccc(Nc2nc(N3CCCC3)nc3ccccc23)c(OC)c1,-7.36
16,COc1cccc(C(C(=O)NCC2CCCO2)N(CC2CCCO2)C(=O)CN2C(=O)c3ccccc3S2(=O)=O)c1 (stereo not drawn),12.5
17,O=C(O)c1ccc(C[n+]2c(-c3ccccc3)csc2Nc2ccccc2)cc1.[Br-],8.98
18,Cc1cc(C(C)(C)CC(C)(C)C)ccc1OCCOCC[N+](C)(C)Cc1ccccc1.[Cl-],-62
19,CCOc1ccc(CN2CCN(C3CCSCC3)CC2CCO)cc1 (stereo not drawn),-76.2
20,CCCCNC(=O)/C=C/c1cccs1,24.3
21,CSCCCN1CCC(n2nccc2NC(=O)CCCc2ccccc2)CC1,-28.5
22,CC(CC(=O)O)CC(=O)NNC(=O)c1cccc(Br)c1 (stereo not drawn),8.72
23,c1ccc(Cn2c(CNc3nc4ccccc4n3CCN3CCOCC3)nc3ccccc32)cc1,-54.4
24,O=C(c1cc([N+](=O)[O-])ccc1N1CCOCC1)N1CCN(c2ccccc2)CC1,7.19
25,O=C(NCc1ccccc1)c1onc(CSc2ccc(F)cc2)c1C(=O)NCc1ccccc1,5.63
26,COCc1cc(CN2CCN(CCc3ccccc3)C(CCO)C2)ccc1OC (stereo not drawn),-32.3
27,Cc1ccc(SCC(=O)Nc2ccc(N3CCN(C)CC3)c(F)c2)c(C)c1,-47.8

row,Compound,"hERG current change (%, negative = inhibition) at 1uM [%]"
1,COCCCn1c(SCC(=O)Nc2ccc3c(c2)OCCO3)nnc1-c1ccoc1C,1.88
2,Cc1ccc(NC(=O)/C=C/c2ccc([N+](=O)[O-])s2)c(C)c1,10.5
3,CCOC(=O)c1cc2c(=O)n3cccc(C)c3nc2n(CC(C)C)c1=NC(=O)c1ccco1,-64.7
4,O=[N+]([O-])c1cccc(/C=N/NC2=NCCCCC2)c1,-70.9
5,N=c1c(C(=O)NCCc2ccccc2)cc2c(=O)n3ccccc3nc2n1CC1CCCO1 (stereo not drawn),-93.8
6,CCN(CC)Cc1ccccc1Sc1ccccc1.O=C(O)/C=C\C(=O)O,-6.63
7,Cc1ccc(S(=O)(=O)N(CC(=O)NCc2ccncc2)Cc2ccc(F)cc2)cc1,-75
8,COc1ccc(C[C@H]2CN3C(=NC[C@@H]3C(C)C)N2CCNC(=O)c2ccc(C)c(Br)c2)cc1,-66.8
9,CCN(CC)CCN(Cc1cc2cc(C)ccc2[nH]c1=O)C(=S)Nc1ccccc1,-23.4
10,CCCN1C(=O)C2(C(C(=O)c3ccc(C)o3)=C(O)C(=O)N2CCCOC)c2ccccc21 (stereo not drawn),7.99
11,Cn1c(C(=O)c2ccccc2[N+](=O)[O-])nc2ccccc21,-9.27
12,CCN1CCc2nc3ccccc3c(C(=O)Nc3ccc(F)cc3)c2C1,-81.6
13,Cl.OC(COCC1COc2ccccc2O1)CN1CCN(c2ccc(F)cc2)CC1 (stereo not drawn),-57.6
14,O=C(NCCc1ccccc1)/C(=C\c1ccc([N+](=O)[O-])cc1)NC(=O)c1ccccc1,3.17
15,O=C(O)C1=C[C@H](C2CC2)C[C@H](OCCCCO)O1,12.3
16,OC1(c2ccc(Cl)cc2)CCN(Cc2cn[nH]c2-c2ccc(F)cc2)CC1,-27.2
17,Cc1[nH]c(C)c(S(=O)(=O)NCCc2ccc(S(N)(=O)=O)cc2)c1C(=O)N1CCCC1,12.3
18,COc1ccc2[nH]c(CN3CCN(CC(C)C)C(CCO)C3)c(C)c2c1 (stereo not drawn),5.18
19,CCOc1ccccc1C(=O)NCC(=O)NC(C)c1ccc(-n2ccnc2)cc1 (stereo not drawn),-58.3
20,COc1ccc(NC(=O)CN2CCN(CC(=O)Nc3ccc(OC)cc3)CC2)cc1,-85.6
21,CCN(CC)CCN1C(=O)C(=O)/C(=C(/O)c2ccc(F)cc2)C1c1cccnc1 (stereo not drawn),14.9
22,Cc1nnsc1C(=O)NNC(=O)c1cccc2ccccc12,9.5
23,C=CCn1c(SCC(=O)NCc2ccc3c(c2)OCO3)nnc1-c1cccnc1,8.01
24,CCOCCCn1c(=N)c(C(=O)NCCN2CCOCC2)cc2c(=O)n3cccc(C)c3nc21,-17
25,O=C(N/C(=C\c1ccccc1)C(=O)N1CCCCC1)c1ccc(Br)o1,-0.538
26,O=C(Cn1nc(C(F)(F)F)cc1C1CC1)Nc1ccccc1F,16.1
27,O=C(NC1CC2CCCC(C1)N2Cc1ccccc1)c1cccc(F)c1 (stereo not drawn),-29.8

# Source: article PMC4336329 (PLoS ONE, 2015)
